Test results from article PMC12136788.
Where a chain is given by its changes, count along the chain named. In all, about 24,000 sequences were measured (“enrichment r”: median about 0.99, highest 2% from about 3.7 on). Shown is part of a subset that was picked to be rich in the highest values.

T1: UNK ZnF1-3 (human, UniProt Q9C0B0 31-174)
T1 sequence: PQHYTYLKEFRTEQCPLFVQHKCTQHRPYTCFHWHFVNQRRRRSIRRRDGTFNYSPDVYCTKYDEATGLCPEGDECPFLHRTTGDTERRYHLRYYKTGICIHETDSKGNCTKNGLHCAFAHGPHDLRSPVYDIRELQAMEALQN

B1: chr1:225611761:225611762:-_ENSG00000143815_ENST00000272163|hu_mus|hu_hu_hu_mus_True|78_108 (ssRNA)
RNA: GGGAGUUCUACAGUCCGACGAUCCCAGGCCAUCGACCUCUGACCACUUCACCCUCAGCAAAUUUCCUACUUGGCAUUUUCUAAAAUUAGUCUGGCCGCGCUCCGGCGGGAACUCCAGCCACUCCAGGACAGUCACCAGCAGCCCAACAGAGGAUUGAGCAUCA
B2: 71781198_71781318_2220_CDS_ENSMUSG00000008305_ENSMUST00000030095|mouse|control|control (ssRNA)
RNA: GGGAGUUCUACAGUCCGACGAUCCACGCAGCUCUCGUGGAGGUGCAGCUGGUACUUGUCAGGCUUGUUCACAUGCAGAACUUCCACGUUGCUGCUUUCCAUGCCCACAGCAAGCCACUCCCCAGUUGGGCAAUAUCCCAAAGACAACAGAGGAUUGAGCAUCA
B3: chr3:57561382:57561383:-_ENSG00000168374_ENST00000303436|hu_hu|FALSE|FALSE (ssRNA)
RNA: GGGAGUUCUACAGUCCGACGAUCUAGCAGCACUGCAUCUCUCAAUUCAUCUACCAGAAGCAUUUUCUGCAGCUCAUCUGCUACUUCCUGAAUUCUUUCACGAUCGUUGCUAUCUACCACAAAAAUAAGACCCUGGGUAUUCUGCAACAGAGGAUUGAGCAUCA
B4: chr1:163295886:163295887:+_ENSG00000143228_ENST00000271452|hu_mus|motif|central (ssRNA)
RNA: GGGAGUUCUACAGUCCGACGAUCGGUUUUUGCCAUCUGCUCCUGUUAAUAAUUUAUUGCGAAUAUGAACCACAAGCUCAGCGGCAUUGUAUCUGGGGAAUGACAAAGUUUCCAUUAUGGGAGUCUCCUCCCUGAGUAUUGUUGCAACAGAGGAUUGAGCAUCA
B5: chr6:29525140:29525141:-_ENSMUSG00000012535_ENSMUST00000012679|mus_hu|FALSE|FALSE (ssRNA)
RNA: GGGAGUUCUACAGUCCGACGAUCGUUAGUUUUGUACAAAUGUUCCCCCAGUCGGUACCAAAAGUUAAAUGAAAUUUCUACUACCUCAUAUUGAGGAUGGCCUGCACAGAUAAGCAGCAGCUCCAGAGUUCGAAGGUCCCCAAGCAACAGAGGAUUGAGCAUCA
B6: chr1:36770067:36770068:+_ENSG00000054118_ENST00000354618|hu_mus|FALSE|FALSE (ssRNA)
RNA: GGGAGUUCUACAGUCCGACGAUCUUAAGAGUCAAAGUUGCCCAAAUUAAAAUCUUUACACUAAUAUUACUAUAUAUCCCCUAAAAAGAAGAAAAAGAAAAAAGGAUUUCUUAAUAAAACUCAGGACAGGAAGAGACUGAAAACCAACAGAGGAUUGAGCAUCA
B7: chr1:36770067:36770068:+_ENSG00000054118_ENST00000354618|hu_hu|motif|central (ssRNA)
RNA: GGGAGUUCUACAGUCCGACGAUCUCUUUCAAGAAUCAAAGUUUCCCAAAUUAAAUGUUUCUAAUAUUACUACAUAUGCCGGAAAAAAGAAAAAAAAAAAAAAAAAGGAGGGGGCUUUUAAAAUCAGGACAGGGGAAAAGAGAUCAACAGAGGAUUGAGCAUCA
B8: chr1:201104638:201104639:-_ENSG00000116857_ENST00000367334|hu_hu|FALSE|FALSE (ssRNA)
RNA: GGGAGUUCUACAGUCCGACGAUCAGAGAUCAGAGACCACAUCCCUCUUCCCUAAUCAAAAUAGCCAAGUACAACAUUUCUAAAGUUAGGGAGAAGGAGGAAAAAUGCCACAGGCUUUUAAAGGGAAGACUGGAACCGAGGGAACAACAGAGGAUUGAGCAUCA
B9: chr7:155493584:155493585:+_ENSG00000184863_ENST00000401878|hu_mus|FALSE|FALSE (ssRNA)
RNA: GGGAGUUCUACAGUCCGACGAUCAGAAAGUUCCAAAGUUUCUGGAAUGUUCCUUCUCUCUCUAGUUACAUCUGAAAGCCUAAUAAUUGUUCCUUCUUUCCUUUCAGUUUUAAAACGUAAUCGUCCAGAUUCUUCAUCAUCAUCCAACAGAGGAUUGAGCAUCA
B10: chr1:36770067:36770068:+_ENSG00000054118_ENST00000354618|hu_hu|FALSE|FALSE (ssRNA)
RNA: B7 RNA with G80U, G81A
B11: chr19:16212804:16212805:+_ENSG00000167460_ENST00000300933|hu_hu|motif|central (ssRNA)
RNA: GGGAGUUCUACAGUCCGACGAUCAGGAAAUAUGCAAAAGAACAUCACAUCAAGGAUCAAUUAAUUACCAUCUAUUAAUUACGGUAUGUGGGUAAUUAUGACUAUUUCCCAAGCAUUCUACGUUGACUGCUUGAGAAGAUGUUUCAACAGAGGAUUGAGCAUCA
B12: chr1:59925254:59925255:+_ENSMUSG00000067336_ENSMUST00000087435|mus_hu|FALSE|FALSE (ssRNA)
RNA: GGGAGUUCUACAGUCCGACGAUCAUCUUGUUCUGAACAUGGAUUGCUGUUGUUGUUAUUGGAAUUAGUUCGGCCACCUUCUAGUGGCCGUUCCCUCCUGUCCACAAGACGAUCCAGAACACCUUCAUCAUGGCCAGCUUGUUGCAACAGAGGAUUGAGCAUCA
B13: chr4:101271765:101271766:+_ENSMUSG00000028528_ENSMUST00000094953|mus_mus|motif|central (ssRNA)
RNA: GGGAGUUCUACAGUCCGACGAUCAGACUUGGGUGACAAGUUGUAUACUGUGUAGUGGUCAAGAUGUCUGGAAUCCAAAAAGCGGCGGAUGUCAUCAACCUGAUUCCUGAAUCCUAUGUCAACACUAUCCACAGGAAAGGACAUCAACAGAGGAUUGAGCAUCA
B14: 5953805_5956048_782_CDS_ENSMUSG00000024833_ENSMUST00000025752|mouse|control|control (ssRNA)
RNA: GGGAGUUCUACAGUCCGACGAUCCAAGCCCUGUGCGGAGCCAAAGGUGGUCACCACUUCUCCCCGGUUGGUUCUGGAGGUGUAUUUCUGGGAGGGGGUAGCACUCGGGGAGAAACUUGACGGUGAGAGAAGCUGACGUGGGCUCAACAGAGGAUUGAGCAUCA

What follows are binders tested against T1, UNK ZnF1-3 (assay: nsRBNS (natural sequence RNA bind-n-seq); RBNS binding buffer (assumed for nsRBNS): 25 mM Tris pH 7.5, 150 mM KCl, 3 mM MgCl2, 0.01% Triton X-100, 500 ug/ml BSA, 20 U/ml SUPERase-In, 4 C; UNK is unkempt and MSI1 is Musashi-1; names of the RNAs are library labels; protein concentration not given here; high values mean tight binding).
B1 was tested, and the binding signal was 1.33 enrichment R.
With B2 the binding signal was 0.78 enrichment R.
In the case of B3, the binding signal is reported as 0.947 enrichment R.
Work on B4 yielded a binding signal of 1.12 enrichment R.
For B5, the binding signal was 0.862 enrichment R.
B6 showed a binding signal of 2.39 enrichment R.
In the case of B7, the binding signal is reported as 3.96 enrichment R.
For B8, the binding signal was 2.05 enrichment R.
B9 was tested, and the binding signal was 0.81 enrichment R.
Work on B10 yielded a binding signal of 4.92 enrichment R.
With B11 the binding signal was 0.67 enrichment R.
B12 was tested, and the binding signal was 0.391 enrichment R.
With B13 the binding signal was 0.93 enrichment R.
B14 showed a binding signal of 1.38 enrichment R.
